An excerpt weighted towards active compounds, which were near 18% of everything screened.
Six1-Eya2 inh = blocks human Six1 binding to Eya2; AlphaScreen GST-Six1/His-Eya2 binding, biochemical; hits give low values; 360,000 compounds, 0.56% hits; activity change, % (concentration not given with the values); Q15475+O00167; in the data active = activity change below about -65%; inconclusive = mostly about -30% to -63%
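GST-Six1 + His-Eya2 (5X stock: 250/500 nM); Tris pH 8.0, 300 mM NaCl, 0.05% BSA, 0.02% Tween 20; GSH donor/Ni acceptor beads; 1 h 37 °C dark; AlphaScreen readout.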
TDP1 cell noCPT = qHTS for Inhibitors of human tyrosyl-DNA phosphodiesterase 1 (TDP1): qHTS in cells in absence of CPT; AID 686978, 2013; 420,000 compounds, 15% hits; Potency, µM (highest dose often 46.2 µM), for inactives: at the top dose activity change, negative = growth inhibition, most hits filed as inhibitors; DT40 Tdp1-/- hTDP1 cells, no CPT, ATP luminescence, 48 h; note: potency is the fitted concentration of half-maximal effect; nearly all actives have a fitted effect of over 55% in size
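Readout: luminescence from CellTiter-Glo after 30 min in the dark at RT. Cells: DT40 Tdp1-/- with stable hTDP1, 400/well. Exposure: compounds alone, ≥48 hr, 37 °C.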
IL1B secr inh = blocks inflammasome-driven IL-1 beta release; THP-1 LPS/ATP IL-1B secretion, AlphaLISA, 16 h; hits give low values; activity change, % at 57.5 µM; 360,000 compounds, 4.7% hits; in the data active = activity change below about -50%; inconclusive = mostly about -30% to -49%
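Secreted IL-1B measured by AlphaLISA bead assay after 16 h compound exposure of THP-1 cells; compounds (final up to 57.5 uM) added 1 h before LPS (250 ng/mL) and ATP (1.25 mM) stimulation; lower signal means less secretion.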
TDP1 block = TDP1 (human) enzyme inhibition | Q9NUW8 | recombinant TDP1, AlphaScreen DNA substrate cleavage | Potency, µM (top dose mostly 130 µM), for inactives: at the top dose activity change, negative = inhibition, usual class: inhibitors | 350,000 compounds, 0.28% hits; note: potency is the fitted concentration of half-maximal effect; nearly all actives have a fitted effect of over 40% in size
Target sequence (Q9NUW8 whole entry, looked up): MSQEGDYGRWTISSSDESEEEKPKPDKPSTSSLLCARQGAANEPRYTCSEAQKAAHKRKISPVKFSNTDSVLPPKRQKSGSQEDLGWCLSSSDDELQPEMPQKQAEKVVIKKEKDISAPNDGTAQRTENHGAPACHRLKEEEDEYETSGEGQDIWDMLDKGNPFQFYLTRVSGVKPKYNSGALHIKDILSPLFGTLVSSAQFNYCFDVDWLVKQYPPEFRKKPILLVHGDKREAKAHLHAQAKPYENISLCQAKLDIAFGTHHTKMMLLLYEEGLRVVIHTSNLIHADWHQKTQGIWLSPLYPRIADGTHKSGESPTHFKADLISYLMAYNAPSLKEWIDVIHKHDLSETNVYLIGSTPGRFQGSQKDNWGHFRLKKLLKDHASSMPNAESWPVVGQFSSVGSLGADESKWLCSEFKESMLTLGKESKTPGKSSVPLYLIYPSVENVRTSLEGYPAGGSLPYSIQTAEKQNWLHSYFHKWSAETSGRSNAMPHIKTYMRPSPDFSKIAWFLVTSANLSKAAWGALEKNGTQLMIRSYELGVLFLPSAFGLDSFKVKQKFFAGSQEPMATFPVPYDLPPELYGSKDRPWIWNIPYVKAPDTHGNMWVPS
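Tdp1 1 nM final; 15 min RT w/ cpd; substrate 15 nM, 5 min; beads 10 ug/ml, 10 min; AlphaScreen read. Neg ctrl: no enzyme.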
DT40 TDP1 CPT = growth inhibition of DT40 Tdp1-/-;hTDP1 cells with camptothecin (screen for TDP1 inhibitors) | Potency, µM (top dose mostly 46.2 µM), for the others: at the highest dose activity change, negative = growth inhibition, usual class: inhibitors | chicken DT40 Tdp1-/-;hTDP1 cells + 20 nM CPT, ATP luminescence, 48 h | 420,000 compounds, 12% hits; note: potency is the fitted concentration of half-maximal effect; nearly all actives have a fitted effect of over 55% in size
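Chicken DT40 Tdp1-/- cells stably complemented with human TDP1 were seeded at 400 cells/well in medium containing 20 nM camptothecin, exposed to pin-transferred compounds, and grown at 37 °C for at least 48 hr. Viability was read as ATP luminescence.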
CtBP-E1A inh = inhibitors of CtBP/E1A interaction; AlphaScreen GST-E1A/His-CtBP binding, 1536-well; hits give low values; activity change, % (concentration not given with the values); 340,000 compounds, 0.49% hits; AID 651724; in the data active = activity change below about -65%; inconclusive = mostly about -30% to -63%
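AlphaScreen with 125 nM GST-E1A and 125 nM His-CtBP (5X stocks) in Tris pH 8.0, 300 mM NaCl, BSA, Tween 20, TCEP. Compounds preincubated 2 h at 37 deg C, then glutathione donor/nickel acceptor beads added for 1 h at 37 deg C in dark.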
* hit, by the source's call; i = inactive; ? = inconclusive; . = not tested or not shown; [ ] = remark or other dose. Unless noted, calls come from the whole dose curve; as a rule, active = well fitted curve in the direction sought with a large enough effect; inconclusive = small, poorly fitted or top-dose-only effect, or another doubt; inactive = no such curve, though single readings can be large; an effect the other way counts as inactive or inconclusive. % is set by controls: 0 for no effect and ±100 for the full control effect.

SMILES	Six1-Eya2 inh	TDP1 cell noCPT	IL1B secr inh	TDP1 block	DT40 TDP1 CPT	CtBP-E1A inh
COc1ccccc1N1CCN(CC(=O)Nc2cc(C)nn2-c2nc(C)cc(C)n2)CC1	0	3.3µM*	51	.	4.1µM*	9
CCn1nccc1C(=O)Nc1cccc(C)c1C	6	5%	-3	.	13%	5
CCOC(=O)Cc1csc(NC(=O)CSc2nnc(-c3ccncc3)n2Cc2ccco2)n1	5	?	24	.	-28%	-7
COc1ccc(OC)c(Nc2ncnc3c2nc2n3CCCC2)c1	.	?	.	-5%	9.2µM*	.
Cc1c(Cl)ccc2sc(N3CCN(C(=O)c4ccco4)CC3)nc12	.	12µM*	.	-10%	15µM*	.
CC(C)(C)C(=O)Nc1ccc(Cl)c(-c2nc3ccccc3[nH]2)c1	.	?	.	6%	?	.
O=C(O)c1cccc(Cn2c(Cl)c(/C=N/NC(=O)c3ccc(O)cc3)sc2=O)c1	?	-11%	-4	3%	1%	-67*
Cc1csc[n+]1CC(=O)c1ccccc1	.	-13%	.	.	-17%	.
CC1(C)Cc2c(sc(NC(=O)c3ccc4ncsc4c3)c2C(N)=O)C(C)(C)N1	-4	?	-215*	6%	?	-8
Cc1cc(C)c(C)c(S(=O)(=O)N2CCCCC2C(=O)O)c1C (stereo not given)	-14	2%	58	1%	4%	9
O=C(CCNC(=O)c1ccc([N+](=O)[O-])cc1)NNC(=O)c1ccncc1	3	13%	-9	3%	22%	-1
CCOC(=O)C1CCCN(C(=O)c2ccccc2NC(=O)c2nsc3ccccc23)C1 (stereo not given)	.	?	.	3%	16µM*	.
Cc1cc(=O)n2[nH]c(-c3ccsc3-n3c(C)ccc3C)cc2n1	-22	?	-4	.	?	-17
O=C(CCC(=O)N1Cc2ccccc2Oc2ncccc21)Nc1ccc(Cl)cc1	.	?	.	0%	?	.
CCOc1ccc(OCC(=O)N2CCOCC2)cc1	8	3%	-3	5%	2%	0
CC(C)NC(=O)C1CCN(C2CCN(C(=O)/C=C/c3cccs3)CC2)CC1	9	2%	15	1%	12%	0
O=C(/C=C/c1ccc(Cl)cc1)N1CCC(c2nc3ccccc3o2)CC1	.	?	.	3%	?	.
O=C(C1CCN(c2ncnc3c2nc2n3CCCCC2)CC1)N1CCN(c2ccc(Cl)cc2)CC1	.	-2%	.	6%	10%	.
O=C(/C=C/c1cn(CC(O)CN2CCCCCC2)c2ccccc12)c1cccs1 (stereo not given)	6	?	-107*	4%	?	0
Cc1cc(/C=C2\C(=N)N3N=C(CC(=O)N4CCOCC4)SC3=NC2=O)c(C)n1-c1ccccc1	-9	-12%	12	9%	-2%	.
COc1ccc(S(=O)(=O)Oc2ccc3c(c2)O/C(=C\c2cccnc2)C3=O)cc1	4	15µM*	0	8%	?	2
CCCS(=O)(=O)c1c(S(=O)(=O)CCC)c2c(N)cccn2c1C(=O)c1ccc(F)cc1	-10	?	?	7%	-27%	-5
CC(C)n1nnnc1C1c2ccccc2C(=O)N1CCc1c[nH]c2ccccc12 (stereo not given)	1	?	-1	.	?	0
Cc1ccc(NC(=O)CSc2cn(CC(=O)N3CCOCC3)c3ccccc23)cc1Cl	.	21µM*	.	8%	21µM*	.
CCc1nc2c(cnn2-c2ccc(C)cc2)c(=O)n1Cc1ccccc1	.	?	.	-7%	?	.
SMILES	Six1-Eya2 inh	TDP1 cell noCPT	IL1B secr inh	TDP1 block	DT40 TDP1 CPT	CtBP-E1A inh
O=C(COC(=O)c1cc(=O)[nH]c(=O)[nH]1)NCc1ccccc1	2	7%	16	0%	5%	1
CC(=O)N1CCN(c2csc3ccc(Br)cc3c2=O)CC1	.	?	.	-4%	-19%	.
Cc1cc(Nc2cccc(C(F)(F)F)c2)nc2ccc(NC(=O)c3cncc(Br)c3)cc12	.	5.2µM*	.	6%	5.8µM*	.
Cc1cc2c3c(c1)C1(C(=O)N3C(C)(C)CC2C)C(C#N)=C(N)Oc2n[nH]c(C)c21 (stereo not given)	0	?	?	3%	?	4
O=C(CSc1ccccc1)N1CCN(S(=O)(=O)c2ccccc2)CC1	-15	-5%	i	0%	10%	5
O=c1c2ccccc2nc(COc2ccccc2)n1/N=C/c1ccc(O)cc1O	?	23µM*	204	.	?	-8
Cc1cccc(COCC(CC(C)C)N2CCN(C(=O)c3ccc(C(F)(F)F)cc3)CCC2=O)c1 (stereo not given)	1	?	-54*	3%	23µM*	3
O=C(Nc1cccc2ccccc12)/C(=C/c1ccc([N+](=O)[O-])cc1)NC(=O)c1ccccc1	-9	21µM*	-13	12%	8.2µM*	-4
COc1ccc(C2/C(=C(\O)c3ccc4c(c3)OCCO4)C(=O)C(=O)N2Cc2cccnc2)cc1 (stereo not given)	1	-15%	-8	8%	-3%	.
CC(C)OCCCN1CN(S(=O)(=O)c2ccccc2)c2nc3ccccc3nc21	-5	?	-27	5%	-13%	2
Nc1c(N(Cc2ccco2)C(=O)COc2ccccc2Cl)c(=O)[nH]c(=O)n1Cc1ccccc1	1	-18%	4	-1%	-6%	.
CC(C)CCNC(=O)c1cnn2c(C(F)(F)F)cc(-c3ccco3)nc12	5	32µM*	-2	-11%	11µM*	30
Cc1ccc(S(=O)(=O)N(C)CCCC(=O)NCc2ccc3c(c2)OCO3)cc1	-7	23µM*	26	4%	-15%	1
CCCc1nc2ccc(Cl)cn2c1Cc1ccccc1OC	9	12µM*	10	.	7.3µM*	12
COc1ccc(C(C)C)cc1S(=O)(=O)N1CCC(C(=O)NCc2cccnc2)CC1	2	?	46	4%	3%	0
Cc1ccccc1Cn1c2ccccc2c2cnn(CC(=O)NCc3cccc(Cl)c3)c(=O)c21	.	-103%	.	0%	15µM*	.
O=C(c1ccc(N2CCCC2=O)cc1)N1CCN(c2cccc(C(F)(F)F)c2)CC1	-1	23µM*	?	9%	16µM*	5

Bioassay records as filed in PubChem.
